This excerpt belongs to a sample that is enriched for hits.
HDAC3 inhib – HDAC3 deacetylase inhibitors, primary screen, biochemical, fluorescence, cell-free homogeneous; Histone deacetylase 3 (Homo sapiens), O15379; recombinant HDAC3, fluorogenic peptide/trypsin coupled; inhibition, % at 8.3 µM; hit rate 0.15% among 320,000; AID 2718, 2010; in the data active means inhibition above about 26%, passing the limit was not always enough; inconclusive means no clear call, values can overlap the other calls
Target sequence (O15379 whole entry, looked up): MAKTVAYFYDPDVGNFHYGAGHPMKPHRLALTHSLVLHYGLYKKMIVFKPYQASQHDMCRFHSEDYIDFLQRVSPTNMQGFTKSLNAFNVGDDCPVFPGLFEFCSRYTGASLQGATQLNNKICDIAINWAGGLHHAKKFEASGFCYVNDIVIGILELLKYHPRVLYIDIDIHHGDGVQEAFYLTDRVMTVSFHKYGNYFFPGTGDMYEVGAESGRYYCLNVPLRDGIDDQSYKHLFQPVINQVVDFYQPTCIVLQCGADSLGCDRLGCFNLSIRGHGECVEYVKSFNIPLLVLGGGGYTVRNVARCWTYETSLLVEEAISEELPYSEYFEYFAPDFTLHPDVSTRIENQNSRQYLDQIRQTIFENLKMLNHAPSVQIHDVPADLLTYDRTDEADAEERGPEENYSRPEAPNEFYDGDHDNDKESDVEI
NPR2 activator – human GC-B receptor activators, primary screen, HEK293 GC-B cells, cGMP TR-FRET, EC30 CNP | Atrial natriuretic peptide receptor 2 (Homo sapiens), P20594 | 0% at EC30 CNP, 100% saturating CNP | activation, % at 10 µM | hit rate 0.11% among 370,000 | AID 1920062, 2024;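 active means activation at 10 µM reaching about 35% in either raw or pattern-adjusted values, limit read from the data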
GC-A act – GC-A stimulated cGMP production enhancers – HEK293 GC-A cells, cGMP TR-FRET, EC30 ANP, primary screen; Atrial natriuretic peptide receptor 1 (Homo sapiens), P16066; 0% at EC30 ANP, 100% saturating ANP; activation, % at 10 µM; hit rate 0.14% among 370,000; in the data active means activation above about 40%
ALR inh – inhibitors of human ALR sulfhydryl oxidase, primary screen, biochemical, H2O2 detection, HRP-luminol luminescence, single point. AID 485317, 2010. hit rate 3.8% among 290,000. inhibition, % (no concentration beside the values). purified ALR, DTT oxidation. FAD-linked sulfhydryl oxidase ALR (Homo sapiens), P55789;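 active means mean replicate inhibition above about 79%, with every replicate also reaching it, limit read from the data; inconclusive means only one of the two criteria met; inactive means mean below limit and not every replicate reaching it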
An asterisk follows results filed as active; u = inconclusive; x = not tested or not shown.

SMILES | HDAC3 inhib | NPR2 activator | GC-A act | ALR inh
COc1cc(/C=N/NC(=O)c2ccc(NS(=O)(=O)c3cccs3)cc2)cc(OC)c1O | -3 | 0 | 5 | 98*
Cc1ccc(OC(=S)Nc2ccc(F)cc2)cc1 | 11 | 5 | 3 | 13
O=C(CSc1nncs1)Nc1ccc(N2CCCCC2)cc1 | 0 | 5 | 0 | 98*
COC(=O)c1ccc(CSc2nc3sc(C(=O)O)c(C)c3c(=O)[nH]2)cc1 | -1 | -7 | -2 | -73
CCc1ccc(NC(=O)CCS(=O)(=O)c2cccc3nsnc23)cc1 | -8 | -1 | -2 | -8
O=C(Cc1cccs1)N1CCN=C1SCc1cccc(F)c1 | 4 | 3 | 1 | u
CCN1CCc2c(sc(NC(=O)c3ccc(S(=O)(=O)N(C)CC4CCCO4)cc3)c2C(N)=O)C1 (stereo not given) | 8 | -2 | -2 | -1
Cc1ccc(/C=C2\C(=N)N3N=C(CC(=O)N4CCOCC4)SC3=NC2=O)o1 | -1 | 1 | -1 | 92*
CC(=O)Nc1sc2c(c1-c1nc3ccccc3s1)CCCNC2 | x | 34* | 30 | x
Cc1cccc(Nc2nc(-c3ccccn3)cs2)n1 | 4 | -4 | 18 | 89*
COc1cc(/C=N/Nc2nc(N3CCCCC3)nc(N3CCCCC3)n2)ccc1OC(=O)c1ccco1 | -7 | x | x | -1
O=C(COc1cccc(C(F)(F)F)c1)N1CCN(c2ccc(O)cc2)CC1 | 9 | -5 | -1 | x
O=C(NN1C(=O)/C(=C/c2cccs2)SC1=S)c1cccnc1 | 6 | 2 | -4 | x
Oc1ccc(N2CCN(Cc3cc4c(cc3Br)OCCO4)CC2)cc1 | 7 | 3 | 1 | 92*
CN(C)CCCn1c2c(c(SCC(=O)Nc3ccc4c(c3)OCCO4)nc1=O)CCC2 | 3 | 4 | 0 | 99*
CCCSc1cc(NCCOC(=O)CCC)c([N+](=O)[O-])c2nonc12 | 6 | 3 | 7 | 97*
OC(COCc1ccccc1)CN1CCCC1 (stereo not given) | 5 | 6 | 2 | -1
COc1c(-c2ccc(O)c(O)c2)oc2cc(O)cc(O)c2c1=O | 3 | -11 | -4 | 98*
CN1C=CC=C/C1=C1\SC(=S)N(c2ccccc2)C1=O | 3 | -1 | -9 | 99*
CCN1CCC(Nc2ccnc3cc(Cl)ccc23)CC1 | 6 | -2 | 5 | -2
CCCCCn1c(SCC(=O)CC(=O)OCC)nc2cc(C(=O)N3CCC(C(N)=O)CC3)ccc2c1=O | 8 | 11 | 2 | 91*
Cc1ccc(S(=O)(=O)N2CCN=C2SCc2cccnc2)cc1 | -6 | 2 | 2 | 98*
CC(=O)Nc1ccc(NC(=O)C(C)OC(=O)c2ccc3c(c2)OCCO3)cc1 (stereo not given) | x | -4 | 0 | x
O=C1c2ccccc2C(=O)c2c(O)c(O)cc(O)c21 | x | 0 | -7 | x
O=C(NCc1ccco1)C1CC(=O)N(c2ccc(O)cc2)C1 (stereo not given) | -2 | 9 | 3 | 99*
SMILES | HDAC3 inhib | NPR2 activator | GC-A act | ALR inh
COc1ccc(N2C(=O)CC(Sc3nc(C)c4c(n3)CCCC4)C2=O)cc1 (stereo not given) | -4 | 8 | 3 | -5
COc1ccc(CCN(Cc2cccs2)S(=O)(=O)c2ccc(C(=O)O)cc2)cc1OC | 2 | -2 | -4 | 94*
COc1cccc(/C=N/NC(=O)CC2C(=O)NN=C2C)c1O (stereo not given) | 1 | -1 | 0 | 97*
O=C(c1ccco1)N1CCN(Cc2cn[nH]c2-c2ccc(F)cc2F)CC1 | -1 | 2 | 3 | 1
CC1(C)OC(=O)C(=NNc2ccc(O)cc2)C(=O)O1 | 2 | 4 | -4 | 99*
CC[N+](C)(C)CC/C=C1/c2ccccc2Sc2ccc(Cl)cc21 | -3 | -1 | 2 | -16
CCCCC(=O)NNC(=O)N1c2ccccc2Sc2ccccc21 | 6 | -6 | -4 | 99*
c1ccc(Cn2ccc3ccc(-c4ccc5ccn(Cc6cccc(-c7ccsc7)c6)c5c4)cc32)cc1 | x | 0 | 0 | x
CC1=Nc2ccccc2N=C(N)C1c1ccccc1 (stereo not given) | 11 | 1 | -4 | 96*
CC(=O)n1nc(-c2ccc(Cl)cc2)nc1NCc1ccco1 | 3 | -4 | 1 | -14
O=C(O)CCN1C(=O)/C(=C2\C(=O)N(Cc3ccccc3Cl)c3ccccc32)SC1=S | 2 | -1 | -5 | -12
S=c1nc(-c2cc(Cl)ccc2Cl)[nH][nH]1 | 6 | -12 | 0 | -77
Cc1n[nH]c(=S)n(NC(=O)/C=C/C(=O)Nn2c(=S)[nH]nc(C)c2=O)c1=O | x | -2 | 4 | x
O=C(N/N=C/c1coc2ccccc2c1=O)c1cc(Br)c(O)c(Br)c1 | 46* | 10 | 2 | 98*
c1ccc(CSC2=NCCCN2)cc1 | 3 | -4 | 0 | -13
CCCc1nn(C)c2c(=O)[nH]c(-c3ccccc3OCC)nc12 | -10 | 22 | 21 | -2
CCN(CC)CCCN=Cc1c(-c2ccccc2)[nH]n(-c2nc3ccccc3s2)c1=O | 17 | -6 | -10 | 98*
CC(NC(=O)Cc1ccsc1)c1ccc(Cl)cc1Cl (stereo not given) | 1 | 4 | -10 | x
CN1CCc2nc(SCC(=O)Nc3ccc(F)cc3)c(C#N)cc2C1 | 7 | x | x | 99*
CCOC(=O)CSc1nc2c(sc3ccc([N+](=O)[O-])cc32)c(=O)n1Cc1ccco1 | 1 | 50* | 48* | -4
O=C(Nc1ccc(Cl)cc1)Nc1ccc2c(c1)N1CCN=C1S2 | 1 | -13 | -5 | 0
O=C(COC(=O)/C=C/c1ccccc1[N+](=O)[O-])NCC(F)(F)F | 2 | 5 | -3 | -25
COC(=O)/C=C/C(=O)N1CCN(c2ccccc2C)CC1 | -8 | -3 | -4 | 98*
COc1ccc(N=C(C)C2=C(O)c3ccccc3C2=O)cc1 | 5 | -10 | -5 | -6
O=C(CN1CCOc2ccccc21)NCc1ccc(F)cc1 | -5 | -2 | 0 | 98*
SMILES | HDAC3 inhib | NPR2 activator | GC-A act | ALR inh
Cc1ccc(Cc2c(C)nc3nc(SCC(=O)NCc4ccco4)nn3c2C)cc1 | 1 | -2 | -2 | 8
COc1ccc(-c2cc(C(=O)NN)[nH]n2)cc1OC | -2 | -6 | 1 | 98*
CC1(O)C(=O)C2(C)C=CC1C1C(=O)N(c3ccccc3)C(=O)C12 (stereo not given) | x | 5 | 1 | x
O=C(C(=O)N1CCCCC1)c1cn(CC(=O)N2CCCCCC2)c2ccccc12 | 6 | 0 | -4 | -3
Cc1cc(OCC(=O)OCC(=O)NCc2ccco2)ccc1Cl | 1 | -7 | 2 | -12
C[C@H](CO)N1C[C@H](C)[C@@H](CN(C)C(=O)NC2CCCCC2)Oc2c(NC(=O)Nc3ccc(C(F)(F)F)cc3)cccc2C1=O | 15 | -13 | -7 | -6
Nc1nc(SCC(=O)N2CCN(c3ccc(F)cc3)CC2)n[nH]1 | -3 | 0 | -1 | 94*

Screens (PubChem)
